Data published in publication PMC5540273 (PLoS ONE, 2017).
Where “and” joins values, the source holds several entries; their conditions need not be identical. Equal entries are not always repeated. Where two headings read alike, the source gives them in different places.

Key:
[1] = system: CAMKK1; settings: concentration: 1 μM, replicates: in singlicate, n = 1
[2] = system: CAMKK2; settings: concentration: 1 μM, replicates: in singlicate, n = 1
[3] = system: CASK; settings: concentration: 1 μM, replicates: in singlicate, n = 1
[4] = system: T1, CDC2L1; settings: concentration: 1 μM, replicates: in singlicate, n = 1
T1 construct: gene CDK11B

[5] = system: CDC2L2; settings: concentration: 1 μM, replicates: in singlicate, n = 1
[6] = system: T2, CDC2L5; settings: concentration: 1 μM, replicates: in singlicate, n = 1
T2 construct: gene CDK13

[7] = system: T3, CDK11; settings: concentration: 1 μM, replicates: in singlicate, n = 1
T3 construct: gene CDK19

[8] = system: CDK2; settings: concentration: 1 μM, replicates: in singlicate; n = 1
[9] = system: CDK3; settings: concentration: 1 μM, replicates: in singlicate; n = 1
[10] = system: CDK4-cyclinD1; settings: concentration: 1 μM, replicates: in singlicate, n = 1
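Further: KINOMEscan kinase panel screen.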

Row | Compound | %Inh [1] [%] | %Inh ([2]; 1 µM) | %Inh ([3]; 1 µM) | %Inh [4] [%] | %Inh ([5]; 1 µM) | %Inh ([6]; 1 µM) | %Inh [7] [%] | %Inh [8] [%] | %Inh [9] [%] | %Inh ([10]; 1 µM) | %Inh [2] [%] | %Inh [3] [%] | %Inh [5] [%] | %Inh [6] [%] | %Inh [10] [%] | %Inh ([1]; 1 µM) | %Inh ([4]; 1 µM) | %Inh ([7]; 1 µM)
1 | CC(C)(CN)c1nc(-c2ccc(Cl)c(O)c2)c(-c2ccncc2)[nH]1.O=C(O)C(F)(F)F [SB-477794] | 0 | 0% and 4% | 18% and 0% | 0 | 31% and 2% | 0% and 30% | 0 | 0 | 7 | 25% and 64% |  |  |  |  |  |  |  | 
2 | COc1cc2c(cc1OCCN1CCN(C)CC1)ncc1c3ccc(C#N)cc3[nH]c21 | 86 |  |  | 7 |  |  | 0 | 2 | 0 |  | 70 | 8 | 7 | 0 | 0 |  |  | 
3 | O=C(Nc1cccc(-c2nn3ncccc3c2-c2ccnc(Nc3cccc(C(F)(F)F)c3)n2)c1)c1c(F)cccc1F [GSK299495] | 0 |  |  | 0 |  |  | 15 | 0 | 3 |  | 8 | 13 | 19 | 0 | 0 |  |  | 
4 | Cc1ccc(NC(=O)c2ccnc(N3CCN(C)CC3)c2)cc1-c1ccc(C(=O)NCC2CC2)cc1 [GW775604] | 0 |  |  | 0 |  |  | 0 | 0 | 34 |  | 0 | 10 | 0 | 0 | 0 |  |  | 
5 | O=C1Cc2cc(Nc3nc(NCc4cccc(S(=O)(=O)C(F)(F)F)c4)ncc3C(F)(F)F)ccc2N1 | 9 |  |  | 9 |  |  | 8 | 0 | 0 |  | 3 | 0 | 0 | 12 | 5 |  |  | 
6 | O=C(NCCNc1ccnc(Nc2ccc(F)cc2)n1)Nc1ccccc1F [GSK1379880] | 0 |  |  | 0 |  |  | 0 | 0 | 20 |  | 0 | 1 | 9 | 0 | 0 |  |  | 
7 | c1ccc(-c2n[nH]cc2-c2ccnc3ccccc23)nc1 [GW271431] | 17 |  |  | 0 |  |  | 34 | 0 | 0 |  | 30 | 0 | 24 | 0 | 0 |  |  | 
8 | CNc1ncnc2[nH]ncc12 [SKF-18355] | 0 |  |  | 0 |  |  | 0 | 0 | 12 |  | 0 | 22 | 0 | 0 | 0 |  |  | 
9 | Cc1cccc(Cn2ccn3c(=O)cc(N4CCOCC4)nc23)c1 [GSK2297542] | 5 |  |  | 0 |  |  | 0 | 8 | 20 |  | 27 | 20 | 15 | 0 | 0 |  |  | 
10 | Fc1ccc(-c2ncn(CCCN3CCOCC3)c2-c2ccccn2)cc1 [SB-211742] | 16 |  |  | 1 |  |  | 0 | 0 | 43 |  | 19 | 0 | 0 | 21 | 22 |  |  | 
11 | COc1ccc(COc2cc(-n3cnc4ccccc43)sc2C(N)=O)cc1 [GSK1024304] | 4 |  |  | 0 |  |  | 22 | 0 | 9 |  | 13 | 0 | 0 | 0 | 0 |  |  | 
12 | NCCNS(=O)(=O)c1ccc(-c2ccnc3[nH]ccc23)cc1 [GSK977617] |  | 37% and 16% | 19% and 21% |  | 13% and 15% |  |  | 0 | 0 |  |  |  |  | 0 | 0 | 31% and 9% | 0% and 14% | 9% and 0%
13 | O=C(c1ccc(-c2cc(-c3c[nH]nc3-c3ccccn3)ccn2)cc1)N1CCOCC1 [GW812171] | 0 |  |  | 0 |  |  | 0 | 0 | 0 |  | 0 | 4 | 2 | 11 | 0 |  |  | 
14 | COc1ccc(Nc2nccc(N3CCC(NC(=O)Nc4cc(C)ccc4C)C3)n2)cc1 (stereo not shown) [GSK1379741] | 0 |  |  | 0 |  |  | 70 | 0 | 7 |  | 0 | 3 | 0 | 0 | 0 |  |  | 
15 | O=c1cc(N2CCOCC2)nc2n(Cc3cccc4ccccc34)ccn12 [GSK2333389] | 0 |  |  | 0 |  |  | 0 | 12 | 0 |  | 0 | 0 | 0 | 0 | 0 |  |  | 
16 | Cl.Cl.Cl.Fc1ccc(-c2ncn(C3CCNCC3)c2-c2ccnc(Nc3ccccc3)n2)cc1 [SB-238039] | 0 |  | 16% and 0% |  | 99.8% and 98.2% | 32% and 16% |  | 0 | 0 | 0% and 15% | 0 |  |  |  |  |  | 99.4% and 98.5% | 0% and 2%
17 | CCn1cnc2c(N)ncnc21 [GW345098] | 8 |  |  | 1 |  |  | 0 | 0 | 1 |  | 2 | 31 | 6 | 0 | 0 |  |  | 

Row | Compound | %Inh [1] [%] | %Inh ([2]; 1 µM) | %Inh ([3]; 1 µM) | %Inh [4] [%] | %Inh ([5]; 1 µM) | %Inh ([6]; 1 µM) | %Inh [7] [%] | %Inh [8] [%] | %Inh [9] [%] | %Inh ([10]; 1 µM) | %Inh [2] [%] | %Inh [3] [%] | %Inh [5] [%] | %Inh [6] [%] | %Inh [10] [%] | %Inh ([1]; 1 µM) | %Inh ([4]; 1 µM) | %Inh ([7]; 1 µM)
18 | O=c1cc(N2CCOCC2)nc2n(Cc3cccc(C(F)(F)F)c3)ccn12 [GSK2297543] | 3 |  |  | 0 |  |  | 3 | 0 | 0 |  | 0 | 9 | 18 | 0 | 0 |  |  | 
19 | N#Cc1ccc(-c2cc(-c3c[nH]nc3-c3ccccn3)ccn2)cc1 [GW693028] | 0 |  |  | 0 |  |  | 12 | 0 | 6 |  | 2 | 9 | 0 | 0 | 0 |  |  | 
20 | Nc1nccc(-c2c(-c3ccc(F)cc3)ncn2C2CCN(CC(F)(F)F)CC2)n1 [SB-236560] | 13 |  |  | 0 |  |  | 17 | 0 | 11 |  | 88 | 0 | 0 | 43 | 49 |  |  | 
21 | COc1cc2ncn(-c3cc(OCc4sccc4Cl)c(C(N)=O)s3)c2cc1OC [GSK448459] | 4 |  |  | 0 |  |  | 9 | 0 | 8 |  | 76 | 12 | 10 | 0 | 0 |  |  | 
22 | NCC(NC(=O)c1cc(-c2cn[nH]c2)c(-c2ccnc3[nH]ccc23)s1)c1ccccc1.O=C(O)C(F)(F)F.O=C(O)C(F)(F)F (stereo not shown) [GSK1325775] | 76 |  |  | 0 |  |  | 34 | 0 | 0 |  | 67 | 23 | 11 | 32 | 48 |  |  | 
23 | NS(=O)(=O)CCc1cccc(Nc2nccc(-c3c(-c4cccc(NC(=O)c5c(F)cccc5F)c4)nn4ccccc34)n2)c1 [GSK336735] | 0 |  |  | 11 |  |  | 14 | 0 | 21 |  | 8 | 7 | 35 | 0 | 0 |  |  | 
24 | Cc1nnc(-c2ccc(C)c(-c3ccc(C(=O)Nc4ccc(NS(C)(=O)=O)cc4)cc3)c2)o1 [GW702865] | 0 |  |  | 0 |  |  | 0 | 0 | 1 |  | 0 | 23 | 8 | 0 | 36 |  |  | 
25 | N#Cc1c(N2CCOCC2)sc(-c2ccn[nH]2)c1-c1ccc(Cl)cc1 | 0 |  |  | 0 |  |  | 7 | 0 | 5 |  | 0 | 0 | 11 | 0 | 31 |  |  | 
26 | CC(C)(C)n1cnc2c(N)ncnc21 [SKF-97359] | 0 |  |  | 0 |  |  | 0 | 0 | 0 |  | 0 | 0 | 0 | 0 | 21 |  |  | 
27 | CC(C)Oc1ccc2c(-c3ccnc(Nc4ccc(N5CCN(C)CC5)cc4)n3)cnn2n1 [GW696155] | 40 |  |  | 63 |  |  | 19 | 0 | 17 |  | 44 | 23 | 51 | 0 | 94.4 |  |  | 
28 | Cn1ccc2ncnc(Oc3ccc(NC(=O)Nc4ccncc4)c(Cl)c3)c21 | 0 |  |  | 0 |  |  | 0 | 0 | 0 |  | 2 | 0 | 0 | 25 | 0 |  |  | 
29 | O=C(NCCNc1ccnc(Nc2ccc(F)cc2)n1)c1cc2ccccc2s1 [GSK1379874] | 5 |  |  | 0 |  |  | 0 | 0 | 0 |  | 0 | 1 | 8 | 0 | 0 |  |  | 
30 | Cc1cccc(-c2nc(-c3ccc(S(C)(=O)=O)cc3)sc2-c2ccncc2)c1 | 4 |  |  | 0 |  |  | 0 | 14 | 3 |  | 5 | 0 | 0 | 9 | 0 |  |  | 
31 | Cc1ccc(C(=O)NCC(N)=O)cc1-n1c(C)cc(OCc2ccc(F)cc2F)c(Br)c1=O | 3 |  |  | 7 |  |  | 0 | 0 | 0 |  | 0 | 0 | 20 | 0 | 0 |  |  | 
32 | Cl.Nc1ncnc2occ(-c3ccc(NC(=O)Nc4cc(C(F)(F)F)ccc4F)cc3)c12 [SB-707548] | 9 |  |  | 25 |  |  | 100 | 80 | 89 |  | 25 | 5 | 49 | 97.4 | 3 |  |  | 
33 | Fc1ccc(-c2ncn(CCCN3CCOCC3)c2-c2cccnc2)cc1 [SB-211743] | 0 |  |  | 0 |  |  | 0 | 0 | 16 |  | 0 | 6 | 0 | 0 | 0 |  |  | 
34 | CN1c2ccc(CNc3ccc(F)cc3)cc2-c2c(cnn2C)S1(=O)=O | 0 |  |  | 0 |  |  | 0 | 0 | 0 |  | 0 | 22 | 0 | 15 | 13 |  |  | 
